# Only some compounds are listed: those with a hit (about 12% of all), similar ones and a draw of the others.
# AmpC inh no detg = qHTS Inhibitors of AmpC Beta-Lactamase (assay without detergent); AmpC nitrocefin hydrolysis, absorbance 480 nm, 0.0001% Triton; P00811; Potency, µM (titrated, usually from 57.1 µM), without a hit: at the top dose activity change, negative = inhibition, hits mostly inhibitors; AID 485341, 2010; 330,000 compounds, 0.52% hits;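 also: plate controls were no compound for no effect and no enzyme for full effect; nearly all actives have a fitted effect of over 20% in size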
# Target sequence (P00811 whole entry, looked up): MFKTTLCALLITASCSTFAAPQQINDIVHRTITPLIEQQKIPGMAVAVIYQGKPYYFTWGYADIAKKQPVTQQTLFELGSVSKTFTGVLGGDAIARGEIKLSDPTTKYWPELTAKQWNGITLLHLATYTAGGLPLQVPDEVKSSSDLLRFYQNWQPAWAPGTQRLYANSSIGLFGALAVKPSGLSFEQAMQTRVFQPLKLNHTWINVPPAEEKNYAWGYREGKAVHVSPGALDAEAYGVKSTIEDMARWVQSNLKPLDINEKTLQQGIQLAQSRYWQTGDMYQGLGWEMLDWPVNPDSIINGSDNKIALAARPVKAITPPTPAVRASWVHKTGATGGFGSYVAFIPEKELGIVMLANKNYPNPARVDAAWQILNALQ
#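 20 mM phosphate pH 7.0 + 0.01% (detergent screen) or 0.0001% Triton X-100; 5.3 nM AmpC reagent; cpd preinc 15 min RT; nitrocefin (800 uM stock) to start; A480 q20 s × 4 min; Activity was normalised to no-enzyme and no-compound control wells.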
# SARS PLP yeast = qHTS of Yeast-based Assay for SARS-CoV PLP; Potency, µM (titrated, usually from 32.9 µM), without a hit: at the top dose activity, positive = growth rescue, hits mostly activators; S. cerevisiae expressing SARS-CoV PLpro, growth rescue; 330,000 compounds, 0.19% hits; calls by dose curve; also: 0% is about no effect; nearly all actives have a fitted effect of over 55% in size
# Pf growth 96h = Primary qHTS for delayed death inhibitors of the malarial parasite plastid, 96 hour incubation. P. falciparum luciferase reporter growth, 96 h. Potency, µM (doses to about 28.7 µM), inactives show top-dose activity change, negative = inhibition, hits mostly inhibitors. 320,000 compounds, 6.9% hits; also: % is scaled to controls: 0 for no effect and ±100 for the full control effect
#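 Readout is luminescence from an integrated firefly luciferase in P. falciparum. Red cells, 2% hematocrit and 0.05% parasitemia final, were cultured with compound through two parasite generations (96 hours) at 37 C, 5% CO2.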
# AmpC detergent = qHTS Inhibitors of AmpC Beta-Lactamase (assay with detergent); AmpC hydrolysis of nitrocefin, absorbance 480 nm, 0.01% Triton; Potency, µM (top dose mostly 114 µM), without a hit: at the top dose activity change, negative = inhibition, hits mostly inhibitors; 370,000 compounds, 0.041% hits; AID 485294, 2010;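 also: 0% = no-compound wells and -100% = no-enzyme wells; nearly all actives have a fitted effect of over 25% in size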
#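 20 mM phosphate pH 7.0 + 0.01% (detergent screen) or 0.0001% Triton X-100; 5.3 nM AmpC reagent; cpd preinc 15 min RT; nitrocefin (800 uM stock) to start; A480 q20 s × 4 min; Activity was normalised to no-enzyme and no-compound control wells.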
# Pf growth 48h = Primary qHTS for delayed death inhibitors of the malarial parasite plastid, 48 hour incubation; Potency, µM (series often up to 28.7 µM), without a hit: top-dose activity change, negative = inhibition, most hits filed as inhibitors; P. falciparum luciferase growth in erythrocytes, 48 h; 310,000 compounds, 5.9% hits; also: % is scaled to controls: 0 for no effect and ±100 for the full control effect
#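 Read-out is firefly luciferase luminescence from an integrated reporter in P. falciparum, so falling signal marks reduced parasite growth. Infected erythrocytes were at 2% hematocrit and 0.1% parasitemia (final) in Albumax-supplemented RPMI 1640.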
# Sm TGR block = qHTS Assay for the Inhibitors of Schistosoma Mansoni Peroxiredoxins | Potency, µM (doses to about 114 µM), for inactives: at the highest dose activity change, negative = inhibition, most hits filed as inhibitors | 360,000 compounds, 3% hits | Schistosoma mansoni thioredoxin glutathione reductase (TGR), Q962Y6 | purified TGR, DTNB reduction, TNB absorbance 405 nm; also: % is scaled to controls: 0 for no effect and ±100 for the full control effect; nearly all actives have a fitted effect of over 60% in size
#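 Kinetic colorimetric format: TGR-catalysed, NADPH-driven DTNB reduction monitored via TNB absorbance. Enzyme dispensed at 20 nM; compound exposure 15 min at room temperature before reaction start.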
# Starred values were filed as active, the others as inactive; ? = inconclusive; nt = no result given; [ ] = another dose, or the depositor's remark. Unless noted, calls follow the shape of the dose curve; as a rule, active = well fitted curve in the direction sought with a large enough effect; inconclusive = small, poorly fitted or top-dose-only effect, or another doubt; inactive = no such curve, though single readings can be large; an effect the other way counts as inactive or inconclusive. Potency is read from the fitted curve at half-maximal effect.
SMILES,AmpC inh no detg,SARS PLP yeast,Pf growth 96h,AmpC detergent,Pf growth 48h,Sm TGR block
Cc1ccc(Cl)cc1N1CCN(C(=O)Cn2c(-c3cccs3)cc3cc(F)ccc32)CC1,nt,nt,nt,3.5%,nt,2.2%
O=C(O)CCS(=O)(=O)c1nc(-c2cccs2)cc(C(F)(F)F)n1,-8.1%,-20.2%,?,-5.9%,nt,50.1µM*
COc1ccccc1C(=O)OCC(=O)Nc1cc(S(=O)(=O)N2CCOCC2)ccc1N1CCCC1,64.4%,-3.0%,2.1%,-2.2%,0.0%,-4.5%
Cc1cc(C)c(-c2c(O)c3c(n(C)c2=O)CC(C)(C)CC3=O)c(C)c1,-16.1%,15.1%,5.86µM*,?,?,-11.6%
COc1ccc(Cc2nc(-c3cccs3)no2)cc1,-12.4%[2.29 µM],0.8%,22.0%,-3.2%,105.9%,5.9%
CC(=O)N1CCC(=NNC(=O)c2cc3ccccc3cc2O)CC1,11.5%,-3.8%,-2.6%,-5.2%,?,-1.2%
COc1ccc(OC)c(S(=O)(=O)N2CCC3(CC2)OCCN3S(=O)(=O)c2cccs2)c1,-30.9%,-0.1%,10.4µM*,1.0%,?,-23.3%
COC(=O)[C@]1(CC(C)C)N[C@H](c2ccc(-c3ccc(OC)cc3)cc2)[C@@H]2C(=O)N(C)C(=O)[C@@H]21,94.9%,-8.6%,?,-12.0%,?,-26.1%
CN(C)c1cccc(C(=O)OCc2cc(=O)oc3cc(O)ccc23)c1,17.8µM*,-6.0%,nt,-1.7%,11.7µM*,-3.5%
CC(=O)C1C(c2cccc(F)c2)NC(=O)NC1(O)C(F)(F)F (stereo not drawn),0.9%,-1.4%,4.65µM*,-16.5%,-3.5%,16.6%
O=c1[nH]c(C2CCN(S(=O)(=O)c3ccc4c(c3)OCCO4)CC2)nc2c1nnn2Cc1ccc(F)cc1,1.4%,1.9%,6.9%,-3.8%,1.47µM*,2.8%
COC(=O)C1=C(N)Oc2cc(C)[nH]c(=O)c2C1c1cc(OC)c(OC)c(OC)c1 (stereo not drawn),0.6%,-5.5%,-9.1%,-5.7%,10.4µM*,-10.5%
O=C(O)c1ccc(NC2=C(N3CCOCC3)C(=O)c3ccccc3C2=O)cc1,-21.3%,-6.1%,-5.1%,?,-11.6%,?
Cc1cccc(NC(=O)C2CCN(S(=O)(=O)c3ccc4c(c3)NC(=O)CO4)CC2)c1,-23.1%,-2.5%,-10.1%,-7.1%,?,6.4%
CC1=C(C#N)C(=O)N(C2CCS(=O)(=O)C2)C(=O)/C1=C\c1ccc(C)o1 (stereo not drawn),13.4%,0.4%,45.8%,-12.4%,58.5%,15.8µM*
COc1cc2c(cc1OC)-c1c3c(cc4c1[C@@H](C2)N(C)CC4)OCO3,-7.4%,21.6%,?,?,?,-15.1%
COc1cccc(NC(=O)c2oc3ccc(S(=O)(=O)N4CCOCC4)cc3c2C)c1,112.5%,-0.8%,-25.2%,-0.1%,?,-0.5%
Cn1c2c(c(O)c(-c3ccccc3)c1=O)C(=O)CC(C)(C)C2,0.9%,1.7%,?,?,?,-10.3%
CCNc1ccc(Br)cc(C(=O)/C=C/c2ccc(Cl)cc2)c1=O,-52.9%,-32.0%,?,-8.2%,-72.0%,10µM*
Cc1ncc([N+](=O)[O-])n1CCOC(=O)NC(NCc1ccccc1)C(Cl)(Cl)Cl (stereo not drawn),2.6%,1.6%,0.329µM*,-6.8%,8.28µM*,5.9%
CN(Cc1cc(Br)cc(Br)c1N)C1CCCCC1,nt,nt,19µM*,nt,?,nt
CCOC(=O)c1ccc(NC(=O)CC2C(=O)N(c3ccc(F)cc3)C(=O)N2Cc2cccnc2)cc1 (stereo not drawn),nt,nt,nt,-2.4%,nt,-2.4%
CCn1c(SCc2ccc([N+](=O)[O-])cc2)nnc1C(C)NC(=O)c1ccc(C)cc1 (stereo not drawn),67.7%,4.2%,10.4µM*,-11.3%,-9.2%,1.5%
CCn1c(=O)c(C(=O)CN2CCN(Cc3ccc4c(c3)OCO4)CC2)c(N)n(Cc2ccccc2)c1=O,102.7%,0.3%,?,-10.9%,?,-9.1%
COc1ccc(OC)c(NC(=O)CN2C(=O)NC3(CCCc4ccccc43)C2=O)c1 (stereo not drawn),-15.4%,-3.0%,?,-16.7%,-20.4%,-5.1%
SMILES,AmpC inh no detg,SARS PLP yeast,Pf growth 96h,AmpC detergent,Pf growth 48h,Sm TGR block
c1ccc(-c2ccc(C3=Nn4c(Cn5nnc6ccccc65)nnc4SC3)cc2)cc1,-58.4%,3.1%,9.28µM*,?,?,2.3%
CCCCc1c(C)c2cc(C)ccc2[nH]c1=O,-39.7%,1.0%,-28.6%,-2.0%,nt,1.8%
CC(C)Cn1c(N)c(C(=O)COC(=O)c2cc(C3CC3)nc3ccccc23)c(=O)n(C)c1=O,86.7%,1.4%,11.7µM*,?,5.22µM*,-1.2%
COc1cc(OC)c(OC)cc1CNC(=O)c1ccc(S(=O)(=O)N2CC(C)OC(C)C2)cc1 (stereo not drawn),64.7%,4.1%,10.4µM*,-25.5%,?,-5.8%
CCOC(=O)c1cnc(Nc2nc3ccccc3o2)nc1CN1CCN(C)CC1,-7.1%,1.2%,?,-4.1%,1.6%,50.1µM*
COC(=O)[C@@H](NC(=O)N1CCN(C(=O)C2COc3ccccc3O2)CC1)C(C)C (stereo partly drawn),18.9%,-3.8%,4.1%,-1.4%,-10.8%,-21.8%
Cc1ccc2c(c1)nc(SCC(O)c1ccc(Br)cc1)n2C (stereo not drawn),nt,nt,nt,6.8%,nt,-2.7%
COc1ccc(C2=NN(C(=O)CSC3=NN4CCCC(=O)N=C4S3)C(c3cccc(OC)c3OC)C2)cc1 (stereo not drawn),194.7%,0.1%,?,-1.3%,?,-5.3%
NS(=O)(=O)c1cccc(NC(=O)COC(=O)c2ccccc2SCC(=O)N2CCCC2)c1,-44.4%,-3.7%,nt,nt,nt,nt
Cc1ccc(C)c(NC(=O)CN2C(=O)CCc3ccccc32)c1,nt,nt,nt,2.5%,nt,-6.6%
COc1ccc(C(C)=O)cc1CSc1nc2cc(C(=O)O)ccc2c(=O)n1Cc1ccccc1,-46.6%,14.6%,-32.5%,-11.8%,-0.5%,22.4µM*
CCOc1ccccc1NC(=O)c1ccc(Cl)c(NC(=O)CC(c2ccccc2)c2ccccc2)c1,-45.4%,3.1%,9.28µM*,2.9%,?,-30.7%
CN(C)CCN(C(=O)c1ccc(N2C(=O)CCC2=O)cc1)c1nc2cc3c(cc2s1)OCO3,3.2%,-0.4%,15.9%,2.2%,9.9%,20µM*
Cc1nc(N2CCCCC2)c2c(C)c(C(=O)Nc3ccccc3C(F)(F)F)sc2n1,8.2%,-1.7%,?,-9.5%,9.28µM*,-1.8%

# From PubChem
